TRHR enhancer-1 – TRH receptor (human) allosteric enhancement; enhancement, % at 2 µM; P34981; TRHR cells, fluo-8 calcium fluorescence, EC20 TRH enhancement; hit rate 0.66% among 360,000; AID 493056; in the data active = enhancement above about 30%; also: 0% is about no effect
Target sequence (P34981 whole entry, looked up): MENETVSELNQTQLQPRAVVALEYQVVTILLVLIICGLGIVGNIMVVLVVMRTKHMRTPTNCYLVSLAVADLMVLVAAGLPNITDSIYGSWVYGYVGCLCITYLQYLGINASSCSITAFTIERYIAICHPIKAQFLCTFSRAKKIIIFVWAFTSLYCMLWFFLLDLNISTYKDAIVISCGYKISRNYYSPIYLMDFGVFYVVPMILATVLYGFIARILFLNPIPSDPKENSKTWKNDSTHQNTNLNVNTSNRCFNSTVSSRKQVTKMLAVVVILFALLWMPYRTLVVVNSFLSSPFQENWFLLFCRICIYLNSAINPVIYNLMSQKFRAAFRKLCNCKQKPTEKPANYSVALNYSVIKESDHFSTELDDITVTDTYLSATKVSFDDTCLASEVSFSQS
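Enhancer read-out: after compound pinning and an initial kinetic agonist-mode read, an EC20 of TRH (10 nM final) was injected and fluo-8 calcium signal (Ex 480/Em 530) followed at 1 s/cycle for 100 cycles in TRHR-expressing cells.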
TRPML1 inh – blocks the human TRPML1 channel; Q9GZU1; TRPML1-inducible cells, Ca2+ dye fluorescence, FDSS; active compounds read low; inhibition of EC80 agonist-evoked calcium signal; activity change, negative = inhibition, % (no concentration beside the values); hit rate 0.02% among 390,000; in the data active = activity change below about -50%; inconclusive = between about -30% and that limit;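 also: stimulus is agonist 54-4 at its EC80 concentration; % is scaled to controls: 0 for no effect and ±100 for the full control effect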
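Calcium fluorescence in TRPML1-DL cells induced overnight with Tet: a 110 s read after compound pin addition, then a 110 s antagonist read after challenge with 54-4 at 4 uM final (EC80).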
TRPML1 ag – agonists of human TRPML1 channel; hit rate 0.12% among 410,000; TRPML1-expressing cells, Ca2+ dye fluorescence, FDSS; activation, % (test concentration not listed); Q9GZU1; in the data active = activation above about 50%; inconclusive = mostly about 30% to 49%; also: 0% is about no effect
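Tetracycline-induced TRPML1-DL cells are seeded and incubated overnight before loading with a no-wash Ca2+ dye and quencher. Agonist activity is taken from the 110 s fluorescence read following compound pin-transfer on an FDSS, before EC80 54-4 challenge.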
TRHR agonist-1 – agonists of human TRH receptor; P34981; TRHR cells, calcium flux fluo-8, FDSS agonist mode; activation, % at 2 µM; hit rate 0.18% among 360,000; AID 493084; in the data active = activation above about 30%; also: 0% is about no effect
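In this calcium-flux screen, cells bearing human TRHR are dye-loaded with fluo-8, baselined for 10 cycles, then exposed to library compounds; positive kinetic calcium responses during the agonist phase mark hits, with TRH as control.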
TRPV1 potentiator – potentiators of human vanilloid receptor 1 (TRPV1) | TRPV1-expressing cells, Fluo-8 calcium influx, capsaicin EC20 potentiation | potentiation, % at 8.33 µM | AID 540277 | Q8NER1 | hit rate 0.02% among 320,000; in the data active = potentiation above about 80%; inconclusive = between about 30% and that limit; also: 0% is about no effect
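TRPV1-expressing cells were cultured overnight at 35.5C and loaded with Fluo-8 calcium dye for 40 to 90 min at room temperature. After a 10 s baseline, compound was added and calcium influx was read kinetically for 3 min (ex 480/em 520 nm).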
TRPV1 agonist – activates the human vanilloid receptor TRPV1; activation, % at 8.33 µM; TRPV1-expressing cells, Fluo-8 calcium influx, agonist mode; Q8NER1; hit rate 0.19% among 320,000; AID 540275; in the data active = activation above about 80%; inconclusive = between about 30% and that limit; also: 0% is about no effect
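TRPV1-expressing cells were cultured overnight at 35.5C and loaded with Fluo-8 calcium dye for 40 to 90 min at room temperature. After a 10 s baseline, compound was added and calcium influx was read kinetically for 3 min (ex 480/em 520 nm).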
TRHR enhancer-2 – confirmation of human TRH receptor allosteric enhancers | shares compounds with TRHR enhancer-1 | TRH receptor cell assay, enhancer confirmation qHTS | activity change, negative = inhibition, % at 46.1 µM | 970 tested, under 10 active;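 also: compound effect scored on response to added TRH at EC20 of 10 nM; 0% is about no effect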
TRHR agonist-2 – confirmation of human TRH receptor agonists; shares compounds with TRHR enhancer-1; TRHR-expressing cells, agonist activation read-out; Potency, µM (top dose mostly 46.1 µM), without a hit: top-dose activation, hits mostly activators; hit rate 8% among 970; AID 493078; also: potency is read from the fitted curve at half-maximal effect; 0% is about no effect; nearly all actives have a fitted effect of over 75% in size
* = called active by the depositor; ? = inconclusive; . = no result given. An excerpt weighted towards active compounds, which were near 0.99% of everything screened. Unless noted, calls follow the shape of the dose curve; as a rule, active = well fitted curve in the direction sought with a large enough effect; inconclusive = small, poorly fitted or top-dose-only effect, or another doubt; inactive = no such curve, though single readings can be large; an effect the other way counts as inactive or inconclusive.

SMILES | TRHR enhancer-1 | TRPML1 inh | TRPML1 ag | TRHR agonist-1 | TRPV1 potentiator | TRPV1 agonist | TRHR enhancer-2 | TRHR agonist-2
CC(C)(C)[C@H]1CCC(=O)N(CCSc2ccc(Br)cc2)CC1 | . | . | 0.0 | . | . | . | . | .
O=C(CSc1ccc(-c2cccnc2)nn1)N1CCCc2ccccc21 | 41.0* | . | . | 0.2 | 28.0 | 5.7 | -6.6 | -0.4%
COCCOC(=O)C1=C(C)N(c2ccccc2)C(=O)NC1c1cccc([N+](=O)[O-])c1 (stereo not given) | 49.8* | 21.7 | -0.4 | -1.1 | 2.6 | -1.3 | -19.3 | -0.1%
O=C(Cc1nnc(-c2nc3ccccc3[nH]2)o1)Nc1cc(C(F)(F)F)ccc1Cl | 1.6 | . | . | 0.2 | . | . | . | .
Cc1ccc2c(=O)cc(C(=O)Nc3cccc(C(F)(F)F)c3)oc2c1C | 1.1 | 7.6 | -0.7 | 0.7 | . | . | . | .
CCNc1nc(NCC)n2c(SCC(=O)Nc3ccc(C)c(C)c3)nnc2n1 | 45.1* | 16.9 | 2.8 | -0.2 | 11.6 | -14.1 | 14.2 | 4.5%
Cc1cc2c(s1)c1cnn(Cc3c(F)ccc(Cl)c3F)c(=O)c1n2C | 3.5 | . | . | -0.4 | . | . | . | .
O=C(CSc1nnc(-c2ccc(Cl)cc2)n1-c1ccc(Cl)cc1)N/N=C/c1ccco1 | 47.8* | -19.2 | 1.6 | -1.1 | -6.0 | -0.2 | 13.0 | 0.4%
Cc1ccc(COc2ccc3c(c2)OCO3)cc1 | 8.5 | 1.0 | 0.1 | 0.0 | 3.1 | 0.0 | . | .
O=C(CNC(=O)c1ccc(Cl)cc1Cl)OCC(=O)N1CCCC1 | 1.2 | 1.8 | 1.4 | 0.5 | 6.9 | -0.2 | . | .
Cc1nn(CCCC(=O)Nc2ccccn2)c(C)c1[N+](=O)[O-] | 47.2* | 9.4 | -0.8 | 0.0 | 0.4 | -1.3 | -4.0 | 1.0%
Cc1ccc(C)c(NC(=O)C2CCCN(S(=O)(=O)c3c(C)nn(C)c3C)C2)c1 (stereo not given) | -0.5 | 5.9 | -0.2 | 30.2* | -13.5 | 0.3 | -7.2 | 3.6%
CCn1nc(-c2ccccc2C)nc2c(=O)n(C)c(=O)nc1-2 | . | . | -0.4 | . | . | . | . | .
COc1ccc(NC(=O)c2cc3c(Cl)nc4ccccc4c3s2)cc1OC | 9.0 | 9.4 | 0.1 | 0.4 | -0.9 | 4.2 | . | .
CC(=O)NC1CCC(=O)C=C1c1ccccc1 (stereo not given) | . | -5.0 | -0.2 | . | . | . | . | .
C(=C\c1ccnc2ccccc12)/c1ccc(N2CCN(c3ccc(/C=C/c4ccnc5ccccc45)cc3)CC2)cc1 | . | . | 10.8 | . | . | . | . | .
CCc1nc(SC)[nH]c(=O)c1C | 43.1* | -4.5 | 0.0 | -1.0 | -0.3 | 5.0 | -0.8 | -0.3%
COc1cc2ncnc(NCc3ccccc3)c2cc1OC | -1.3 | 7.4 | -0.9 | -0.2 | -15.9 | -0.7 | . | .
Cc1cc(C)cc(Nc2cc(C(=O)NC3CCCCC3)c3ccccc3n2)c1 | 7.2 | 3.3 | 0.8 | -0.5 | . | . | . | .
COc1cc2ncnc(NCc3ccco3)c2cc1OC | 74.5* | -15.9 | 0.2 | -1.6 | 6.7 | -3.9 | -5.9 | 4.0%
Cc1ccc(CNC(=O)CO/N=C/c2ccc(C(C)(C)C)cc2)cc1 | 0.2 | 2.3 | 2.1 | 1.8 | 7.9 | ? | . | .
O=S(=O)(c1ccc(Cl)cc1)N1CCN(S(=O)(=O)c2ccc3c(c2)OCCO3)CC1 | 11.3 | . | . | 0.4 | . | . | . | .
CCOc1ccc(NC(=O)CSc2nnc3c(n2)[nH]c2ccc(S(=O)(=O)N4CCCCC4)cc23)cc1 | . | . | -0.2 | . | . | . | . | .
CC(=O)Oc1ccc2c(c1)O/C(=C\c1ccncc1)C2=O | 5.5 | -1.7 | 0.1 | 28.6 | -8.9 | 9.1 | 3.8 | ?
CCc1ccc(S(=O)(=O)N(C(C)=O)c2ccc3oc4c(c3c2)CCCC4)cc1 | 1.6 | -2.4 | 20.5 | -1.1 | . | . | . | .
CSc1nnc(N2C(=O)C(O)=C(C(=O)c3ccco3)C2c2ccccc2)s1 (stereo not given) | 2.2 | -2.8 | 0.2 | 29.7 | -7.4 | 9.2 | 7.3 | 5.6%
COc1cc(/C=C2\SC(=S)N(N(C)c3ccccc3)C2=O)ccc1O | -1.8 | -5.3 | 4.3 | 36.5* | . | . | -10.6 | ?
Cc1cccc(N(C(=O)c2csnn2)C(C(=O)NC2CCCCC2)c2ccncc2)c1 (stereo not given) | 54.5* | -10.9 | -0.1 | -0.1 | 4.8 | -0.2 | -9.3 | 0.7%
Cc1ccc(-n2ncc(C(=O)N3CCN(c4ccccn4)CC3)c2C2CCN(C(=O)OC(C)(C)C)CC2)cc1C | 5.9 | -3.7 | 0.5 | -0.1 | . | . | . | .
N#C/C(=C/c1ccc(N2CCOCC2)o1)C(=O)NC1CCCCC1 | 2.1 | 1.0 | ? | 46.9* | -13.6 | ? | ? | 20.6µM*

Assay outcomes deposited in PubChem by National Center for Advancing Translational Sciences (NCATS).
